Hit rate of the full screen: of about 48,000 compounds, about 13,000 (27%) showed an effect of 50% or more. The list shows a part of the results.
Test system: Wolbachia pipientis
Assay: Anti-Wolbachia Cell-Based Screen
Format: functional
Design: scale not given: in the data most compounds retested in dose-response had high values
Settings: 5 µM

| SMILES | Percent Effect |
| --- | --- |
| CCN(CC)C(=O)[C@@H]1C[C@@H](N)CN1c1nc(N(C)C)nc(C)c1C | 7.659% |
| O=S(=O)(CCN1CCCCC1Cn1cncn1)c1ccccc1 (stereo unspecified) | 104.1% |
| COC(=O)CN1CCN(c2nc3c(s2)c(C)nn3C)C(C)C1=O (stereo unspecified) | -10.29% |
| Cc1n[nH]c(C)c1CCCN(C)Cc1c[nH]nc1-c1ccc(F)cc1 | -0.8434% |
| Cc1ccc(N2CCCC(NC(=O)Cc3csc(C)n3)C2=O)cc1 (stereo unspecified) | -8.265% |
| COC(=O)CCNC(=O)c1nnn(-c2ccc(F)cc2)c1C1CC1 | 1.406% |
| Cc1nc([C@H]2C[C@@H]3CCN(Cc4scnc4C)C[C@H]3O2)no1.O=C(O)C(F)(F)F | -18.74% |
| COc1nc2c(cc1C(=O)NCc1nc(CSC)no1)CCC2 | -10.56% |
| CCOc1ccnc(N2CCN(C(=O)C(C)(C)C#N)CC2)n1 | 0.4658% |
| Cc1nc(CN2C(=O)C[C@H]3[C@H]2CCN3C2CCOCC2)cs1.O=C(O)C(F)(F)F | -10.54% |
| CC(=O)N1CCCN(C(=O)c2cnn(C(C)(C)C)c2C)CC1 | 120.5% |
| O=C(CC1CCN(c2cccnn2)CC1)NCCO | 94.51% |
| c1ccc(NCCn2cc(C3CCCNC3)nn2)cc1 (stereo unspecified) | -6.163% |
| CC(C1CC1)N(C)C(=O)c1ccc(-n2ncc(C#N)c2N)cc1 (stereo unspecified) | 117.6% |
| Cc1ccsc1[C@@H]1CCN(C(=O)CCc2nc3ccccc3[nH]2)C[C@H]1O | -8.794% |
| COCc1ncn2c1CN(C(=O)Nc1ccccc1)CC2 | 105.1% |
| C=C(C)COc1ccccc1CN1CCC(NC(C)=O)CC1 | 100.9% |
| COCCO[C@H]1CCN(C(=O)c2ccno2)[C@H]1Cc1cnn(C)c1 | -8.767% |
| O=C(c1ccccn1)N1C[C@@H]2CC[C@H](C1)N(C(=O)CCN1CCCC1)C2 | -10.03% |
| CN(Cc1cc(C(C)(C)C)n[nH]1)C(=O)c1cn2ccsc2n1 | 85.98% |
| Cc1nn(C)c(Cl)c1C1CCCN1C(=O)c1cnn(C)c1C1CC1 (stereo unspecified) | 93.32% |
| CCC(C)(N)c1nc(C(C)C)cc(=O)[nH]1.Cl (stereo unspecified) | -2.59% |
| COCC1CCN(CCCc2cn[nH]c2)CC1 | 0.277% |
| Cc1cnc(C(=O)N2CCCC(Cn3cc(CC(C)C)nn3)C2)cn1 (stereo unspecified) | -14.05% |

| SMILES | Percent Effect |
| --- | --- |
| CCc1nnc(CNC(=O)c2cc3c(nc2OC)CCC3)s1 | 18.91% |
| O=C(CC1CC1)N1CCC2(CC1)C(=O)NCCN2Cc1ccccc1 | -11.42% |
| Cc1cccc(CNc2cc(C3CCCNC3)ccn2)n1.Cl (stereo unspecified) | 115.3% |
| CC(C)NC(=O)C1CN(C(=O)Nc2ccccc2)CC12CCOCC2 (stereo unspecified) | 0.6544% |
| CN(Cc1nc(C2CC2)no1)C1CCS(=O)(=O)C1 (stereo unspecified) | -44.33% |
| CC(=O)NCc1ccc(-c2ccccc2C(=O)O)cn1 | 125.9% |
| Cc1cccc(N2CCN(CCC(=O)NCc3cnc(C)cn3)CC2)c1 | -29.47% |
| Cc1ccn(Cc2nc(CC(C)C)no2)c(=O)c1 | -2.116% |
| Cc1nc(NC(=O)NCc2nc3cccc(C)c3n2C)oc1C | 43.9% |
| CCc1cnc(N2CCCOC(CN3CCCC3)C2)nc1 (stereo unspecified) | -1.454% |
| CNC(=O)c1cccc(NC(=O)NCc2ccc(SC)cc2)c1C | -19.71% |
| O=S(=O)(c1cc(F)cc(F)c1)N1CCC(Oc2ccc(Cl)cn2)CC1 | 14.51% |
| Cc1ccccc1CN(CCN(C)C)C(=O)c1ccc2nccn2c1 | -23.59% |
| COCCNC(=O)[C@]12COC[C@H]1CN(C1CCOCC1)C2 | -42.69% |
| Cc1nc(C#N)c(N2CCC(c3nc(-c4ccc(F)cc4)no3)CC2)o1 | 10.17% |
| Cn1ncc2c1C(COCC1CC1)CN(c1ncc(F)cn1)C2 (stereo unspecified) | 102.8% |
| O=C(Cc1ccc(F)cc1Cl)N1CC[C@H](CO)[C@@H](O)C1 | 3.077% |
| CSc1ccc(CNCCS(=O)(=O)N2CCOCC2)cc1 | -30.29% |
| O=C(Cn1cc(-c2ccccc2)cn1)NC(C1CC1)C1CC1 | 101.4% |
| c1ccc(Oc2ncccc2CNCc2ccccn2)cc1 | 6.646% |
| CCCn1[nH]cc/c1=N\C(=O)CN1CCCC1Cn1cccn1 (stereo unspecified) | -1.433% |
| Cc1ccc(S(=O)(=O)NC[C@H]2OC[C@@H](NCc3cccnc3)[C@@H]2O)cc1 | -9.264% |
| CC(NC(=O)c1cccc[n+]1[O-])C1CC1 (stereo unspecified) | -12.99% |
| COc1c(C(=O)NCc2cccnc2)nnn1Cc1ccc(C)cc1 | 7.937% |

| SMILES | Percent Effect |
| --- | --- |
| CCOc1ccc(NC(=O)c2cc3c([nH]c2=O)CCC3)cc1 | 108.3% |
| CNCc1ccc([C@@H]2CN(C)C[C@H]2C(N)=O)cc1.Cl | 68.94% |
| CC(=O)Nc1cccc(CNC(=O)N(C)Cc2ccccc2)c1 | -8.333% |
| Cc1c(F)cccc1CN1CCn2nc(CNC(=O)N(C)C)cc2C1 | 9.061% |
| CCn1ncc2c1C(COC)N(C(=O)c1cccs1)CC2.O=C(O)C(F)(F)F (stereo unspecified) | 114.8% |
| CN(C)CCSc1ccc(NC(=O)c2nccn3ccnc23)cc1 | 11.77% |
| CNc1nc(N2CCC3(CCCNC3=O)C2)nc2c1CCC2 (stereo unspecified) | -0.1969% |
| O=C(C1CCCC1)N1CCCC(c2cccc(-n3ccnc3)n2)C1 (stereo unspecified) | 109.1% |
| Cc1cc(NC2CCN(Cc3ccccn3)CC2)n2nc(C)c(C)c2n1 | 3.019% |
| O=C(CCc1ccc(F)cc1)NS(=O)(=O)c1ccc2c(c1)OCCO2 | -1.397% |
| O=C(c1ccco1)N1CCN(Cc2nc(C3CC3)no2)CC1 | -17.27% |
| COCCN1CCC(C)(c2cc(O)[nH]n2)CC1 | 107.8% |
| CC(C#N)CNC(=O)Nc1ccc(Br)cc1 (stereo unspecified) | -11.38% |
| CCCC(=O)N1CCC(C(=O)NCCNc2ncccn2)CC1 | 97.7% |
| Cc1nccn1C1CCCN(C(=O)c2cc3ccccc3[nH]2)C1 (stereo unspecified) | -11.12% |
| Cc1nc2n(n1)CC(NCCc1cccs1)CC2 (stereo unspecified) | 7.216% |
| O=C1OC2(CCNCC2)CN1CC(=O)N1CCCC1c1ccco1 (stereo unspecified) | -0.7494% |
| CC(C)c1noc(C(C)N2CCN(Cc3nc4ccccc4[nH]3)CC2)n1 (stereo unspecified) | -18.96% |
| COc1ccccc1OC1CCN(Cc2cnc(N(C)C)nc2)CC1 | -4.548% |
| COCC(=O)NCc1nn(CCN2CCCC2)c(=O)c2ccccc12 | 112.1% |
| O=C(O)C(F)(F)F.O=S(=O)(c1cccs1)N1Cc2nc(CN3CCCC3)oc2C1 | 87.16% |
| CC(C)CCN(c1cn[nH]c1)S(=O)(=O)c1cccc(C#N)c1 | -0.3515% |
| Cc1noc(C)c1CS(=O)(=O)CC(=O)N1c2ccccc2CC1C (stereo unspecified) | 25.49% |
| Cc1nnc(N2C[C@@H](Oc3ccccn3)[C@H]3OCCC[C@H]32)s1.O=C(O)C(F)(F)F.O=C(O)C(F)(F)F | -5.034% |

| SMILES | Percent Effect |
| --- | --- |
| Cc1noc([C@@]23CCO[C@@H]2CCN(S(=O)(=O)c2cccnc2)C3)n1 | 103% |
| CC(C)(C)S(=O)(=O)CCNC(=O)c1cnc(-c2ccccc2)nc1 | -10.41% |
| CC(=O)N(Cc1noc(C2CC2)n1)C1CCN(Cc2ccccc2)C1 (stereo unspecified) | 96.7% |
| COc1cc(F)ccc1C(C(=O)O)N(C)Cc1ccon1 (stereo unspecified) | 19.52% |
| Cn1ccc2cc(C(=O)N3CCOCC3)ccc21 | -3.73% |
| CN1CC(=O)N(c2ccccc2)CC12CCN(Cc1nccs1)C2.O=C(O)C(F)(F)F.O=C(O)C(F)(F)F (stereo unspecified) | -23.26% |
| CCN1CC(CN(C)Cc2nc(-c3cccc(Cl)c3)oc2C)CC1=O (stereo unspecified) | 102.8% |
| CCN(CC1CCOCC1)C(=O)Cn1cccc(C(F)(F)F)c1=O | -10.75% |
| Cc1noc(C)c1CNCC1COCc2c(-c3ccoc3)nnn2C1.O=C(O)C(F)(F)F (stereo unspecified) | -8.022% |
| CC(C)CNC(=O)[C@H]1CCS(=O)(=O)[C@@H]2CN(Cc3cccnc3)C[C@H]12 | 94.11% |
| O=C(O)C(F)(F)F.c1ccc(OC2COC3(CCN(Cc4ccccn4)CC3)C2)cc1 (stereo unspecified) | -3.872% |
| Cc1cccc(-c2nccnc2C2CCCN(C)C2)c1C (stereo unspecified) | 89.85% |
| COc1cc(N2CCc3ncnc(-c4ccncc4)c3CC2)ncn1.O=C(O)C(F)(F)F | 4.079% |
| O=C(CN1CCSCC1c1ccccc1)N1CCOCC1 (stereo unspecified) | -10.11% |
| Cc1ccc(CN2CCNC(=O)C2CC(=O)N2CCSCC2)o1 (stereo unspecified) | -50.4% |
| COCC(=O)N[C@H](C)c1c(-c2ccc(Cl)cc2)noc1C(=O)O | -3.12% |
| CCc1oc(C(=O)N(C)Cc2nonc2C)cc1CN(CC)CC | 117.2% |
| O=C1NCCCc2c1oc1ccc(O)c(CN3CCOCC3)c21 | 142.2% |
| Cc1c(Br)cccc1CSc1nnc(CO)n1C | 11.11% |
| Clc1cccnc1N1CCC(C2CCN(Cc3cccnc3)CC2)C1 (stereo unspecified) | -0.1569% |
| COc1cc(CNc2cnn(C(C)(C)C)c(=O)c2Cl)ccn1 | -46.44% |
| O=C(c1cc[nH]n1)N(Cc1ccccc1)CC1CCC1 | -1.584% |
| CC(C)(C)CN1CCCC12Cc1ccccc1CNC2=O (stereo unspecified) | 188% |
| CC1(C)CN(C(=O)CCc2nc(-c3ccncc3)no2)CCO1 | 17.48% |
